# Experimental data reported in ChEMBL document CHEMBL1157539, “Thousands of chemical starting points for antimalarial lead identification” (Nature, 2010).
# Test system: Plasmodium falciparum
# Experiment: GSK_TCMDC: Inhibition of Plasmodium falciparum 3D7 in whole red blood cells, using parasite LDH activity as an index of growth. Test compounds present at 2uM
# Format: functional
row,SMILES,Inhibition
1,Cc1ccc(Cl)cc1N1CCN(CCCNC(=O)C2CCN(c3nc4ccccc4[nH]3)CC2)CC1,88%
2,Br.CCCC1N=C(N)N=C(N)N1c1ccc(C)cc1 (configuration not stated),94%
3,Cc1ccccc1C1CCN(C2CCC(NC(=O)c3ccc(-c4cccs4)s3)CC2)CC1 (configuration not stated),100%
4,COc1cc(NC(=O)c2ccc3oc4ccccc4c3c2)ccc1OCCN1CCCCC1.Cl,89%
5,Cc1ccc(CNC(=O)[C@H](Cc2ccccc2)Nc2cc(C)nc(Nc3ccccc3)n2)cc1.O=C(O)C(F)(F)F,100%
6,COc1ccc2nccc([C@@H](O)CN3CCC(NC/C=C/c4cccnc4)CC3)c2c1.CS(=O)(=O)O,100%
7,CSc1ccc(NC(=O)Nc2cc(C)nc3ccccc23)cc1,100%
8,COc1ccc(Nc2nc(NC3CCCC3)cc(-c3ccc(OC)cc3)n2)cc1,86%
9,Nc1ncc(-c2ccsc2)c2ccc(-c3cnc[nH]3)cc12,100%
10,COc1cc(-c2nc(-c3ccc(C(=O)c4ccc(F)cc4)cc3)c(-c3ccccc3)[nH]2)cc(OC)c1O,100%
11,CCCNC(=O)c1ccnc(-c2ccc(CNC3Cc4ccccc4C3)cc2)c1.O=C(O)C(F)(F)F,92%
12,CCN(CCC1(c2ccc(Cl)c(Cl)c2)CN(C(=O)c2cc(OC)c(OC)c(OC)c2)CCO1)C1CC2c3ccccc3CC21 (configuration not stated),80%
13,CCS(=O)(=O)c1ccc(OC)c(Nc2nccc(-c3c(-c4cccc(NC(=O)c5c(F)cccc5F)c4)nn4ncccc34)n2)c1,87%
14,Cc1cccc2nc(-c3ccc(-c4cccc(CNCc5ccccc5)c4)cc3)[nH]c12.O=C(O)C(F)(F)F,100%
15,CCOC(=O)c1nc(-c2ccccc2)[nH]c1-n1nc(C)cc1C,92%
16,CCOc1ccc(-c2nonc2NC(=O)CC(C)C)cc1OCC,92%
17,FC(F)(F)c1ccc(-c2ccc(CNC3CCN(CCN4CCOCC4)CC3)cc2)cc1,100%
18,CC(C)NCc1ccc(OCc2cccc(COc3ccc(CNC(C)C)cc3I)c2)c(I)c1.Cl,100%
19,Cc1ccc(N2CCN(C(=O)c3cccc(-c4cncc5nc(-c6ccco6)n(C)c45)c3)CC2)nc1,94%

row,SMILES,Inhibition
1,O=C(O)C(F)(F)F.c1ccc(CNCc2cccc(-c3ccc(-c4nc5ccccc5[nH]4)cc3)c2)cc1,97%
2,CC1CN(c2ccc(NC(=O)c3ccc(F)cc3)cc2)CCN1Cc1cccc(F)c1.O=C(O)C(F)(F)F (configuration not stated),81%
3,Cc1csc(-c2nc(NCCc3c(C)noc3C)ncc2-c2ccsc2)n1,90%
4,CCS(=O)(=O)N1CCN(c2nc(-c3ccccc3)nc(COC)c2Cc2ccccc2F)CC1,82%
5,O=C(NCc1cccc(C(F)(F)F)c1)[C@@H]1CCCN1C(=O)c1ccc(O)c(-c2ccc(Cl)c(Cl)c2)c1,99%
6,CN(C)Cc1cccc(-c2cc3c(-c4cnn(C)c4)c(Cl)cnc3[nH]2)c1,96%
7,CC(C)COc1ccc2ccccc2c1CNCCCCCCNCc1c(OCC(C)C)ccc2ccccc12.CS(=O)(=O)O,90%
8,CC1(C(=O)Nc2ccc([N+](=O)[O-])cc2O)CC2c3ccccc3C1c1ccccc12 (configuration not stated),98%
9,Cn1cnc(CCNC(=O)c2ccc(-c3ccc(-c4nc5cc(F)ccc5[nH]4)cc3)cc2)c1,92%
10,O=C(NCCNc1ccnc(Nc2ccc(F)cc2)n1)c1cc2ccccc2s1,99%
11,COCCNCc1ccc(-c2ccc(CNc3ccc4ncccc4c3)cc2)cc1.O=C(O)C(F)(F)F,85%
12,CCN(CC)S(=O)(=O)n1ncc2c3c(N)nc(N)nc3ccc21.Cl,93%
13,CCCNC(=O)c1ccc(N2CCC(c3ccccc3C)CC2)nc1.O=C(O)C(F)(F)F,86%
14,CC(=O)c1sc(NC(=O)Nc2ccc(C)cc2C)nc1C,96%
15,O=C(O)C(F)(F)F.Oc1ccc(CCCNc2nc(NCc3cccc4ccccc34)nc(NC3CCNCC3)n2)cc1,91%
16,FC(F)(F)c1ccc2[nH]c(-c3cccc(-c4ccc(CNCc5ccccc5)cc4)c3)nc2c1.O=C(O)C(F)(F)F,100%
17,COc1ccc(/C=C/C(=O)N2CCc3cc4nccc(N5CCN6CCC[C@H]6C5)c4cc32)cc1,100%
18,Cc1noc(C)c1-c1ccc2c(Nc3ccccc3C(C)(C)C)c(C(=O)NC3CCCC3)cnc2c1.Cl,93%
